NPC1 prom act: activators of NPC1 promoter. Huh7 NPC1 promoter luciferase reporter, 24 h. Potency, µM (highest dose often 9.22 µM), most hits filed as activators. 2.4% of 320,000 active; note: nearly all actives have a fitted effect of over 60% in size
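Luminescence read-out of NPC1 promoter-driven luciferase in stably transfected Huh7 cells; compounds delivered in DMSO and left 24 h at 37C, 5% CO2, qHTS titration format.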
Rab9 promoter act: activates the Rab9 promoter; Huh7 Rab9 promoter-luciferase reporter, luminescence, 24 h; Potency, µM (highest dose often 9.22 µM), most hits filed as activators; 2.8% of 320,000 active; note: nearly all actives have a fitted effect of over 60% in size
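Using Huh7 cells stably transfected with Rab9 promoter–luciferase, compounds were incubated 24 h at 37 °C, 5% CO2; luciferase luminescence was read 10 min after reagent addition.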
ELG1 genotoxic: induces genotoxicity in HEK293T cells with luciferase-tagged ELG1. HEK293T ELG1-luciferase reporter, luminescence, 16 h. Potency, µM (series often up to 46 µM), actives largely listed as activators. 1.3% of 330,000 active; note: nearly all actives have a fitted effect of over 60% in size
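HEK293T cells expressing luciferase-tagged ELG1 were exposed to compound or DMSO vehicle for 16 hr at 37 °C and 5% CO2. Luciferase activity was then measured with ONE-Glo after 30 min at room temperature.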
FLuc modulator: firefly luciferase modulation, counter-screen for miR-21 project | P08659 | purified FLuc, Km substrates, luminescence inhibition | Potency, µM (series often up to 57.5 µM), actives largely listed as inhibitors | 6.9% of 360,000 active; note: nearly all actives have a fitted effect of over 55% in size
Target sequence (P08659 whole entry, looked up): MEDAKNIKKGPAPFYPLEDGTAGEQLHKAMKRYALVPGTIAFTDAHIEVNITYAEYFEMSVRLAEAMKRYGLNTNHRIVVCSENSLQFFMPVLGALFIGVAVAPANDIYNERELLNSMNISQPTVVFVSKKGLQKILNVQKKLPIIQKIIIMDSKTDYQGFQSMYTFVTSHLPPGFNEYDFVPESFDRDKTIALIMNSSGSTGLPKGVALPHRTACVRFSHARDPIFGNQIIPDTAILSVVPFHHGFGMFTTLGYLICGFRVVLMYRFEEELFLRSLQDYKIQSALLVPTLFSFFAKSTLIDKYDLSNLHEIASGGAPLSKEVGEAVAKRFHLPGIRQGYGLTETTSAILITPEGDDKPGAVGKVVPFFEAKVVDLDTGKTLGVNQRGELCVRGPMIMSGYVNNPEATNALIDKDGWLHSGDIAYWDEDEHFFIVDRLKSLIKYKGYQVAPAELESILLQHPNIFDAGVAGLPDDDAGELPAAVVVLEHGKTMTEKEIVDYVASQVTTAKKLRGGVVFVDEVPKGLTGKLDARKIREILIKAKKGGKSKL
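Purified P. pyralis luciferase, 10 nM final, with Km-level 10 uM D-luciferin and 10 uM ATP in 50 mM Tris acetate pH 7.5, 10 mM Mg acetate, 0.01% Tween-20, 0.05% BSA; 6-point qHTS titration about 60 µM downward; luminescence read.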
Luc counter: counter-screen: inhibitors of Kinase-Glo firefly luciferase; Q27757; 0.28% of 200,000 active; Kinase-Glo luciferase, ATP luminescence, 8 min; Potency, µM (series often up to 38.3 µM), hits mostly inhibitors; note: nearly all actives have a fitted effect of over 60% in size
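Substrate mix (final 50 mM imidazole pH 7.2, 50 mM KCl, 7 mM MgCl2, 10 uM ATP, 0.01% Tween 20, 0.05% BSA) plus pin-tool compound, then Kinase-Glo detection mix; 8 min ambient, luminescence read.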
SMN2 splice enh: SMN2 splice variant enhancement; HEK293 SMN2-luciferase splicing reporter, luminescence, 30-36 h; Potency, µM (doses to about 46.1 µM), hits mostly activators; 2.8% of 210,000 active; note: nearly all actives have a fitted effect of over 55% in size
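qHTS luciferase splicing reporter: luminescence rises when SMN2 exon 7 is included in transfected HEK293 cells. Compound exposure lasted 30-36 h at 37C, with 4.5 mM final sodium butyrate as control, followed by a ONE-Glo read.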
Each line names hits and unclear results; the compound was inactive in the other large screens. An excerpt weighted towards active compounds, which were near 7.5% of everything screened. Calls come from the whole dose curve; as a rule, active = well fitted curve in the direction sought with a large enough effect; inconclusive = small, poorly fitted or top-dose-only effect, or another doubt; inactive = no such curve, though single readings can be large; an effect the other way counts as inactive or inconclusive.

CCC(C)NC(=O)CSc1c2c(nc3cc(Cl)ccc13)CCCC2 (stereo not given)	none (no result: NPC1 prom act, Rab9 promoter act, ELG1 genotoxic, Luc counter)
CN(C(=O)c1ccc(NC(=O)Cc2ccc(NC(=O)C3CCCN(C(=O)CCc4ccccc4)C3)cc2)cc1)C1CC1 (stereo not given)	FLuc modulator inconclusive (no result: Luc counter, SMN2 splice enh)
COc1ccccc1C(=O)N(Cc1ccco1)Cc1ccccc1F	none (no result: NPC1 prom act, Rab9 promoter act, ELG1 genotoxic, Luc counter)
NC(=O)C1CCCN(C(=O)CN2C(=O)NC(c3ccccc3)(c3ccccc3)C2=O)C1 (stereo not given)	none (no result: Luc counter, SMN2 splice enh)
O=C1/C(=C\c2ccccc2)CCc2c1[nH]c1ccccc21	NPC1 prom act inconclusive, Rab9 promoter act inconclusive, ELG1 genotoxic 1.46µM, FLuc modulator 2.69µM, SMN2 splice enh 11.2µM
Cc1ccc(C(=O)N/N=C/c2ccc3c(c2)OCO3)o1	NPC1 prom act 3.16µM, Rab9 promoter act 2.82µM, ELG1 genotoxic inconclusive, FLuc modulator 6.01µM, Luc counter inconclusive, SMN2 splice enh 12.6µM
Cc1ccc(NC(=O)c2cc(S(=O)(=O)NC3CCCCCC3)ccc2F)cc1F	none (no result: NPC1 prom act, Rab9 promoter act, ELG1 genotoxic, Luc counter, SMN2 splice enh)
Nc1ccc2oc(-c3cc(Br)ccc3Cl)nc2c1	ELG1 genotoxic inconclusive, FLuc modulator inconclusive
O=C(N/N=C/c1ccc([N+](=O)[O-])cc1)c1[nH]ncc1Br	NPC1 prom act 2µM, Rab9 promoter act 1µM, ELG1 genotoxic inconclusive, FLuc modulator inconclusive, Luc counter inconclusive, SMN2 splice enh 11.2µM
O=C1S/C(=C\C=C\c2ccco2)C(=O)N1c1ccc(O)cc1	Rab9 promoter act inconclusive, ELG1 genotoxic inconclusive, FLuc modulator 15µM
CSc1ccc(/C=N/N2CCN(c3ccccc3)CC2)cc1	NPC1 prom act inconclusive, Rab9 promoter act inconclusive, SMN2 splice enh inconclusive
Cc1cc(N)n2nc(-c3ccccc3)cc2n1	NPC1 prom act inconclusive, Rab9 promoter act 0.5µM, ELG1 genotoxic 9.2µM, FLuc modulator 1.1µM, Luc counter 13µM, SMN2 splice enh 7.9µM
Cc1cc(/C([O-])=C(/C(=S)Nc2ccc(F)cc2)[n+]2ccccc2)c(C)n1-c1ccc(F)cc1	FLuc modulator inconclusive
Cc1ccc2[nH]c3c(c2c1)CC/C(=C/c1ccccc1)C3=O	Rab9 promoter act inconclusive, ELG1 genotoxic inconclusive, FLuc modulator 4.78µM, SMN2 splice enh inconclusive
N/C(=N\c1nc2ccccc2o1)NC(=O)c1ccccc1Br	NPC1 prom act inconclusive, Rab9 promoter act inconclusive, FLuc modulator 12µM (no result: Luc counter, SMN2 splice enh)
COC(=O)c1ccc(-c2nc3cc(N)ccc3o2)cc1	Rab9 promoter act inconclusive, ELG1 genotoxic inconclusive, FLuc modulator 1.2µM, SMN2 splice enh inconclusive
CC(C)SCCCOc1ccc(C(C)(C)C)cc1	FLuc modulator 19µM
O=C(Nc1ccc2ccccc2c1)c1ccc(Br)o1	NPC1 prom act 3.5µM, Rab9 promoter act 3.5µM, ELG1 genotoxic inconclusive, FLuc modulator 5.4µM (no result: Luc counter, SMN2 splice enh)
Cc1ccc(NC(=O)CN2C(=O)c3ccccc3S2(=O)=O)c(C)c1	none (no result: Luc counter, SMN2 splice enh)
Cc1ccc(CNC(=O)CN2c3cccc4cccc(c34)S2(=O)=O)cc1	FLuc modulator 15µM (no result: Luc counter, SMN2 splice enh)
CC(C)(C)NC(=O)Nc1ccc(F)c(Cl)c1	FLuc modulator inconclusive (no result: Luc counter, SMN2 splice enh)
Clc1ccc2c(c1)C1OCCC1C(c1ccco1)N2 (stereo not given)	NPC1 prom act inconclusive, Rab9 promoter act 4.47µM, ELG1 genotoxic inconclusive, FLuc modulator inconclusive, Luc counter inconclusive, SMN2 splice enh 12.6µM
Cc1cc(=O)oc2cc(NC(=S)NNC(=O)c3c(Cl)cnn3C)ccc12	NPC1 prom act 0.45µM, Rab9 promoter act 0.89µM, ELG1 genotoxic inconclusive, FLuc modulator 1.5µM (no result: Luc counter, SMN2 splice enh)
COc1cc(/C=N/NC(=O)Nc2cccc3nsnc23)cc(OC)c1OC	none
Cc1ccc(/C=C2/Sc3ccc(C(=O)NCCN4CCOCC4)cc3NC2=O)cc1	FLuc modulator inconclusive (no result: Luc counter, SMN2 splice enh)
CCn1nc(C)c2c(-c3ccccc3)cc(=O)n(C(C)C(=O)Nc3cccc(F)c3)c21 (stereo not given)	none (no result: NPC1 prom act, Rab9 promoter act, ELG1 genotoxic, Luc counter, SMN2 splice enh)
O=C(Nc1ccc2c(c1)OCO2)c1cccc(F)c1	FLuc modulator 12µM, SMN2 splice enh inconclusive (no result: NPC1 prom act, Rab9 promoter act, ELG1 genotoxic)
c1cn2c(NC3CCCC3)c(-c3ccc(N4CCOCC4)cc3)nc2cn1	NPC1 prom act inconclusive, Rab9 promoter act inconclusive, ELG1 genotoxic inconclusive, FLuc modulator 2.1µM
COc1cccc(/C=N/NC(=O)NC2CCCCC2)c1O	NPC1 prom act inconclusive, Rab9 promoter act inconclusive, ELG1 genotoxic inconclusive, FLuc modulator 16.9µM (no result: Luc counter, SMN2 splice enh)
Cc1ccc(S(=O)(=O)Nc2cc(=O)[nH]c(SCC(=O)Nc3cccc(C)c3)n2)cc1	FLuc modulator 19µM (no result: Luc counter, SMN2 splice enh)
O=C(COC(=O)c1ccccc1Br)NCC1CCCCC1	none (no result: NPC1 prom act, Rab9 promoter act, FLuc modulator, Luc counter, SMN2 splice enh)
CNc1nc(-c2ccc3c(c2)CCN3C(=O)CC(C)(C)C)c(C)s1	none (no result: SMN2 splice enh)
O=C(CCCOc1ccc(Cl)cc1Cl)Nc1ccccn1	ELG1 genotoxic inconclusive, FLuc modulator 16.9µM
COC(=O)c1ccccc1NC(=O)Cn1cc(S(=O)(=O)Cc2ccccc2F)c2ccccc21	none (no result: NPC1 prom act, Rab9 promoter act, ELG1 genotoxic, Luc counter, SMN2 splice enh)
Nc1ccc2nc(-c3cccc(-c4nc5ccc(N)cc5[nH]4)c3)[nH]c2c1	FLuc modulator 7.6µM (no result: Luc counter, SMN2 splice enh)
